Records with an inconclusive call do not appear. Activity calls are given as the source filed them. The calls were made as follows: active = hit-call score of the fitted dose curve at least 0.9, where 1 is the maximum; inconclusive = response in the unintended direction; inactive = score below 0.9.

Chain of rat CYP3A2, Cyp3a2 (gene 266682) (P05183 whole entry, looked up): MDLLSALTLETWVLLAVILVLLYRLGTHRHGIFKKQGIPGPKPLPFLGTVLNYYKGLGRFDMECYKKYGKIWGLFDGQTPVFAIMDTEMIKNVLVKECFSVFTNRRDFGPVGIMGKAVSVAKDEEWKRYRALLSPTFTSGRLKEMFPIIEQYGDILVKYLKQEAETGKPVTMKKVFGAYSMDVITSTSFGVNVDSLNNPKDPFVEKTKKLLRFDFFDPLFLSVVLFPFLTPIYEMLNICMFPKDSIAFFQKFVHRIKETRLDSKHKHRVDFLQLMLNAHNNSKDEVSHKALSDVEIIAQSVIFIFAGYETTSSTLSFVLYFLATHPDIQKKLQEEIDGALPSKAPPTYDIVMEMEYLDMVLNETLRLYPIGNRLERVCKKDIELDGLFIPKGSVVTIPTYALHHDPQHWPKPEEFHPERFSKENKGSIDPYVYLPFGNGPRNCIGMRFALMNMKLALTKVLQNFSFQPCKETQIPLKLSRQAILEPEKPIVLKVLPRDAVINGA
Chain of human AKT serine/threonine Kinase 2 (AKT2), AKT2 (gene 208) (P31751 whole entry, looked up): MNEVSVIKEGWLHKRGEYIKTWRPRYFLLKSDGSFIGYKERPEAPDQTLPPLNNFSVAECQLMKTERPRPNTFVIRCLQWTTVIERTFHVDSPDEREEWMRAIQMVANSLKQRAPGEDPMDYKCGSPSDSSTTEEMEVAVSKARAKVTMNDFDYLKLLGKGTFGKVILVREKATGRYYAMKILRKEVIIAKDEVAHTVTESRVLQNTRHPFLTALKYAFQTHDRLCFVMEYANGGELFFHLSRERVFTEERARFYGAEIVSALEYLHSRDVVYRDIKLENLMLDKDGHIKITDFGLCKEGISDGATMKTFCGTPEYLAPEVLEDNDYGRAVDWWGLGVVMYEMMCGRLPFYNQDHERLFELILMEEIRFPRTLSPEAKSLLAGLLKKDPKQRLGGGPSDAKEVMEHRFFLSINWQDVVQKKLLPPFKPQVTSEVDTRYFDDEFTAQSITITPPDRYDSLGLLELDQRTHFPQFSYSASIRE
Chain of human Casein Kinase 2- alpha 2 beta 2 (CK2a2b2), CSNK2A1 (gene 1457) (P68400 whole entry, looked up): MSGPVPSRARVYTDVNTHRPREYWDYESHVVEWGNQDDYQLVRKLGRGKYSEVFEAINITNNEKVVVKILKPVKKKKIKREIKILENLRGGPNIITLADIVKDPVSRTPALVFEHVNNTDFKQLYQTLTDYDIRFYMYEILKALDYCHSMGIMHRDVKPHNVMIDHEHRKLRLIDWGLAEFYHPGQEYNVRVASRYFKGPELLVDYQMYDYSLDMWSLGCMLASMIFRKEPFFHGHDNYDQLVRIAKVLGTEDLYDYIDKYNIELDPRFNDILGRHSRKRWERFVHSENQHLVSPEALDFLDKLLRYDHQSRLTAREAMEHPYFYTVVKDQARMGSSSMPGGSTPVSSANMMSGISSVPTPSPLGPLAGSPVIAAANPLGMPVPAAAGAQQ
Chain of human Caspase 5 (CASP5), CASP5 (gene 838) (P51878 whole entry, looked up): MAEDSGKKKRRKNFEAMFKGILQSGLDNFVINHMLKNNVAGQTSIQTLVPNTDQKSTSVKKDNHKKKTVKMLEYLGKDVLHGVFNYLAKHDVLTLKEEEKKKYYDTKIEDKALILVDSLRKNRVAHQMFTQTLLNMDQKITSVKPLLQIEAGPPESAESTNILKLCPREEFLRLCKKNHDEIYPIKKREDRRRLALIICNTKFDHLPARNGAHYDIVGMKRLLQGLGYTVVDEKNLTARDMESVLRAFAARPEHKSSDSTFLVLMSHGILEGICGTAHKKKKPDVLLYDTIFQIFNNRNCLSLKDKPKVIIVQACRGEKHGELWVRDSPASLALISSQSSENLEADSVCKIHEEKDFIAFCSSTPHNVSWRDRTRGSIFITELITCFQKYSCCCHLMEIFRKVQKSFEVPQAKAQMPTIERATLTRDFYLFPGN
Chain of human Acid Phosphatase 1 (ACP1), ACP1 (gene 52) (P24666 whole entry, looked up): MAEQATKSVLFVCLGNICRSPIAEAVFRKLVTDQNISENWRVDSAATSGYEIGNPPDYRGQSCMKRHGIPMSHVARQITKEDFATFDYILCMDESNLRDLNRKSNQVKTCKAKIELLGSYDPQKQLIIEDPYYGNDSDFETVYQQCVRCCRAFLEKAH
Chain of human Casein Kinase 1-delta (CK1D), CSNK1D (gene 1453) (P48730 whole entry, looked up): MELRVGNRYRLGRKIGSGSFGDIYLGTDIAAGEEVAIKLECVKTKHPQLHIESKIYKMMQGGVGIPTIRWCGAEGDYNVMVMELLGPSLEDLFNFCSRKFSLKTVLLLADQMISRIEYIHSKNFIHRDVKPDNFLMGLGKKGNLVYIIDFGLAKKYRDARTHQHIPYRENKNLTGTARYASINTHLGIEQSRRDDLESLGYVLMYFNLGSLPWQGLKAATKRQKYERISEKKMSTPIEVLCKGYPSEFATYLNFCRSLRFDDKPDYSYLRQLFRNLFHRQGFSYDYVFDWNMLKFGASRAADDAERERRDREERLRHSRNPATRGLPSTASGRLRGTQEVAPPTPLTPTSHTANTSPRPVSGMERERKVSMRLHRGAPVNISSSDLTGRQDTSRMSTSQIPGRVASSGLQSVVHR
Chain of human Caspase 8 (CASP8), CASP8 (gene 841) (Q14790 whole entry, looked up): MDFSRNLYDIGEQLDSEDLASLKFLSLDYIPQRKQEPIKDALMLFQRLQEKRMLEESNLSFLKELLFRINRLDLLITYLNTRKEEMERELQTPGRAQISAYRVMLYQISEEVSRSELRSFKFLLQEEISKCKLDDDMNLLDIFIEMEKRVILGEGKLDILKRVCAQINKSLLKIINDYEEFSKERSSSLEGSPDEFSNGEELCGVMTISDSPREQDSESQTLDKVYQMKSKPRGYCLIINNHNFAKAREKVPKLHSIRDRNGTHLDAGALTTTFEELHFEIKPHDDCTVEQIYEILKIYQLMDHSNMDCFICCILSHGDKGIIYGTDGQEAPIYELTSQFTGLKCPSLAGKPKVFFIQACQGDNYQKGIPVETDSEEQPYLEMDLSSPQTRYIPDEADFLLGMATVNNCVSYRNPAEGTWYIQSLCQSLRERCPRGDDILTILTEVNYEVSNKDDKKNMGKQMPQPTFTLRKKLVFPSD
Chain of human Aurora Kinase A - serine/threonine-protein Kinase 6 (AurA), AURKA (gene 6790) (O14965 whole entry, looked up): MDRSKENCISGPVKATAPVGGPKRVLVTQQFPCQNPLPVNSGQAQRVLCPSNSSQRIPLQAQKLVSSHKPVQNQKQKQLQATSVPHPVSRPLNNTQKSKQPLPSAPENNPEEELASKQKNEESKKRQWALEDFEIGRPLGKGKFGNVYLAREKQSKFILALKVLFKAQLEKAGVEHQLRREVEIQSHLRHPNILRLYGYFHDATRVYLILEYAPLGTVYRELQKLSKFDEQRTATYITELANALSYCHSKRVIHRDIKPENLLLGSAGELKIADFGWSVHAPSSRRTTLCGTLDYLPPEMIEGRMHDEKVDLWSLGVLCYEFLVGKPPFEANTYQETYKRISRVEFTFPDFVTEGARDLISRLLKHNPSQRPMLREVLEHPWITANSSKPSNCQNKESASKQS

One assay has as its target rat CYP3A2, Cyp3a2 (gene 266682) (UniProt P05183). Kind of assay: NVS_ADME_rCYP3A2: NovaScreen (NVS) CYP450-related Enzyme Activity (ADME) Assay for rat CYP3A2 (AID 2283128). An outline of the steps:
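Fluorescence readout of extracted rat CYP3A2 activity 0.5 h post-dose, acetonitrile as negative control. Single-point testing in duplicate at 10 uM, followed by concentration series to a 20 uM maximum for actives.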
For `C=CCC1=C(C)[C@@H](OC(=O)[C@@H]2[C@@H](C=C(C)C)C2(C)C)CC1=O`, the concentration at half-maximal activity (AC50) is 7.55 µM (active).

As to `OC(c1ccc(Cl)cc1)(c1cncnc1)c1ccccc1Cl` (configuration not stated), the concentration at half-maximal activity (AC50) is 5.57 µM (active).

Consider `CN(C)C(=S)SSC(=S)N(C)C`, for which the AC50 was 2.42 µM (active).

Regarding `CC1COC(Cn2cncn2)(c2ccc(Oc3ccc(Cl)cc3)cc2Cl)O1` (configuration not stated), the AC50 is 1.35 µM (active).

In the case of `Cc1ccc(-c2c(Cl)nc(C#N)n2S(=O)(=O)N(C)C)cc1`, the half-maximal activity concentration (AC50) was 1.1 µM (active).

For `CCCN(CCC)c1c([N+](=O)[O-])cc(S(N)(=O)=O)cc1[N+](=O)[O-]`, the AC50 was 2.67 µM (active).

As to `C=CCC1=C(C)C(OC(=O)C2C(C=C(C)C)C2(C)C)CC1=O` (configuration not stated), the half-maximal activity concentration (AC50) was 6.87 µM (active).

In the case of `CS/C(C)=N/OC(=O)N(C)SN(C)C(=O)O/N=C(\C)SC`, the concentration at half-maximal activity (AC50) is 3.39 µM (active).

In the case of `O=C(Nc1ccccc1)Nc1ccnc(Cl)c1`, the AC50 was 6.44 µM (active).

Consider `CCON=C(CC)C1=C(O)CC(c2c(C)cc(C)cc2C)CC1=O` (configuration not stated), for which the half-maximal activity concentration (AC50) was 3 µM (active).

On to `CCOC(=O)CC(SP(=S)(OC)OC)C(=O)OCC` (configuration not stated), for which the AC50 was 0.306 µM (active).

In the case of `CCOP(=S)(OCC)SCn1c(=O)oc2cc(Cl)ccc21`, the AC50 is 0.518 µM (active).

With `COc1ccc(C(c2ccc(OC)cc2)C(Cl)(Cl)Cl)cc1`, the outcome was inactive.

For `CO/C=C(/C(=O)OC)c1ccccc1Oc1cc(Oc2ccccc2C#N)ncn1`, the AC50 was 6.6 µM (active).

For the next assay, the target named is human Acetylcholinesterase (AChE), ACHE (gene 43) (UniProt P22303). Kind of assay: NVS_ENZ_hAChE: NovaScreen (NVS) Enzymatic Assay for human Acetylcholinesterase (AChE) (AID 2283129). An outline of the steps: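 Actives from a duplicate single-point screen (25 uM) were followed up in concentration series. Enzyme activity read by absorbance (colorimetric) 0.33 hour after dosing, cell-free, normalized to DMSO, with loss of signal scored.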
Chain of human Acetylcholinesterase (AChE), ACHE (gene 43) (P22303 whole entry, looked up): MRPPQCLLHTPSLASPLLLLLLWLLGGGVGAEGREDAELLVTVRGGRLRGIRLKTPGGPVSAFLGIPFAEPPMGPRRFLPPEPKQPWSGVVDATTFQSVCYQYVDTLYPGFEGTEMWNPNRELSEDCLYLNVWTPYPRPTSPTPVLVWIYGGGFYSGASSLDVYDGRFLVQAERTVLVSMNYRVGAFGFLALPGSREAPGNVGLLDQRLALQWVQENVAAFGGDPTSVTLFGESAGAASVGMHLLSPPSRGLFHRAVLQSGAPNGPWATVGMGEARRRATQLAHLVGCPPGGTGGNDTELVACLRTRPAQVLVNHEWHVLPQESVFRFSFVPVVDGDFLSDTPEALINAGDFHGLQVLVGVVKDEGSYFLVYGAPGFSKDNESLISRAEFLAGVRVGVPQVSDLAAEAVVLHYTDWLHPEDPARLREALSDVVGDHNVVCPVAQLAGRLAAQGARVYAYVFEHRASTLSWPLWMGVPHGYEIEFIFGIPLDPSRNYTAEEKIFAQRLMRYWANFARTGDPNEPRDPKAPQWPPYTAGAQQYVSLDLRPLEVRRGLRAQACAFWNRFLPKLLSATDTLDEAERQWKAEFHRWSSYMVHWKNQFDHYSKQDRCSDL
On to `O=C(O)c1nc(Cl)ccc1Cl`, for which the result was inactive.

Turning to `COP(=S)(OC)Oc1nc(Cl)c(Cl)cc1Cl`, the outcome was inactive.

As to `CN(C)C(=S)SSC(=S)N(C)C`, the AC50 was 10.6 µM (active).

As for `CS/C(C)=N/OC(=O)N(C)SN(C)C(=O)O/N=C(\C)SC`, the half-maximal activity concentration (AC50) was 4.85 µM (active).

As for `COC(=O)C=C(C)OP(=O)(OC)OC`, the AC50 is 6 µM (active).

Consider `CNC(=S)S`, for which the concentration at half-maximal activity (AC50) is 39.9 µM (active).

The next assay addresses human Acid Phosphatase 1 (ACP1), ACP1 (gene 52) (UniProt P24666). The assay can be described thus: NVS_ENZ_hACP1: NovaScreen (NVS) Enzymatic Assay for human Acid Phosphatase 1 (ACP1) (AID 2283136). An outline of the steps: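 Cell-free fluorescence read-out of phosphatase activity, substrate and product separated by mobility shift, taken 1.5 h after compound addition; protein produced in Sf9. Single 25 uM duplicate screen, followed by concentration series for actives, scored as signal loss relative to DMSO.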
In the case of `C=CCC1=C(C)[C@@H](OC(=O)[C@@H]2[C@@H](C=C(C)C)C2(C)C)CC1=O`, the compound was called inactive.

On to `CCCN(CCC)c1c([N+](=O)[O-])cc(S(N)(=O)=O)cc1[N+](=O)[O-]`, for which the result was inactive.

Turning to `CNC(=S)S`, the AC50 was 9.04 µM (active).

The target of another assay is human Caspase 5 (CASP5), CASP5 (gene 838) (UniProt P51878). The assay can be described thus: NVS_ENZ_hCASP5: NovaScreen (NVS) Enzymatic Assay for human Caspase 5 (CASP5) (AID 2283137). An outline of the steps:
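Chemicals were first tested in duplicate at 25 uM against recombinant caspase 5 from E. coli. Activity was read by fluorescence intensity 2 hours after dosing. Those passing a preset inhibition threshold were retested in singleton concentration-response up to 50 uM.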
On to `O=C(Nc1ccccc1)Nc1ccnc(Cl)c1`, for which the call was inactive.

For `COc1ccc(C(c2ccc(OC)cc2)C(Cl)(Cl)Cl)cc1`, the concentration at half-maximal activity (AC50) was 25 µM (active).

Turning to `CO/C=C(/C(=O)OC)c1ccccc1Oc1cc(Oc2ccccc2C#N)ncn1`, the call was inactive.

For the compound `CCCC1COC(Cn2cncn2)(c2ccc(Cl)cc2Cl)O1` (configuration not stated), the outcome was inactive.

As to `COc1nc(NC(C)C)nc(NC(C)C)n1`, the compound was classed as inactive.

`CNC(=S)S`: the result was inactive.

A further assay has as its target human AKT serine/threonine Kinase 2 (AKT2), AKT2 (gene 208) (UniProt P31751). Kind of assay: NVS_ENZ_hAKT2: NovaScreen (NVS) Enzymatic Assay for human AKT serine/threonine Kinase 2 (AKT2) (AID 2283141). An outline of the steps: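 Cell-free fluorescence/electrophoretic mobility shift readout of recombinant human AKT2 activity, 1 h after chemical dosing. Duplicate primary screen at 25 uM, then singleton concentration-response up to 50 uM; loss of signal versus DMSO baseline.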
For the compound `CS/C(C)=N/OC(=O)N(C)SN(C)C(=O)O/N=C(\C)SC`, the compound was called inactive.

With `COc1nc(C)nc(NC(=O)NS(=O)(=O)c2ccccc2CCC(F)(F)F)n1`, the result was inactive.

As for `CNC(=S)S`, the call was inactive.

The next assay addresses human Aurora Kinase A - serine/threonine-protein Kinase 6 (AurA), AURKA (gene 6790) (UniProt O14965). Kind of assay: NVS_ENZ_hAurA: NovaScreen (NVS) Enzymatic Assay for human Aurora Kinase A - serine/threonine-protein Kinase 6 (AurA) (AID 2283142). An outline of the steps: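 Recombinant human AurA activity read by fluorescence after mobility-shift separation of product from substrate; 1 hour incubation. Chemicals first run in duplicate at 25 uM, then concentration series to 50 uM if over threshold; fitted relative to DMSO.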
Regarding `N#Cc1cc(Br)c(O)c(Br)c1`, the call was inactive.

Consider `Oc1ccccc1-c1ccccc1`, for which the compound was classed as inactive.

As to `Cc1ccc(-c2c(Cl)nc(C#N)n2S(=O)(=O)N(C)C)cc1`, the AC50 is 23.5 µM (active).

`CCCN(CCC)c1c([N+](=O)[O-])cc(S(N)(=O)=O)cc1[N+](=O)[O-]`: the call was inactive.

For the compound `Fc1ccc(Oc2ccnc3cc(Cl)cc(Cl)c23)cc1`, the outcome was inactive.

Consider `CNC(=S)S`, for which the call was inactive.

Consider `CCCCNC(=O)n1c(NC(=O)OC)nc2ccccc21`, for which the result was inactive.

In the next assay the target is human Caspase 4 (CASP4), CASP4 (gene 837) (UniProt P49662). Kind of assay: NVS_ENZ_hCASP4: NovaScreen (NVS) Enzymatic Assay for human Caspase 4 (CASP4) (AID 2283143). An outline of the steps: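 Compounds were first tested in duplicate at 25 uM, and hits were titrated singly to a 50 uM maximum. Recombinant protease from E. coli was read by fluorescence 2 h post-dose, and activity loss was fitted against the DMSO baseline.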
Chain of human Caspase 4 (CASP4), CASP4 (gene 837) (P49662 whole entry, looked up): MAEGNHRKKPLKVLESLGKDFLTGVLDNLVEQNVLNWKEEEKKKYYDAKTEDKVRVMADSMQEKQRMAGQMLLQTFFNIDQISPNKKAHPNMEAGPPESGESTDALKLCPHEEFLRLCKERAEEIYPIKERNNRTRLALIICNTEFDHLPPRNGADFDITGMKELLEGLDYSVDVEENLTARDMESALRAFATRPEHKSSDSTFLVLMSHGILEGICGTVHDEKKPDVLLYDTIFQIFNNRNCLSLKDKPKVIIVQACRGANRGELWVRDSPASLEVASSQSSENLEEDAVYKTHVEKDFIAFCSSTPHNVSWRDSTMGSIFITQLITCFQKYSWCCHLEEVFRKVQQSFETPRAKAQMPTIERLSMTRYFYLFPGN
As for `CC(C)Oc1cc(-n2nc(C(C)(C)C)oc2=O)c(Cl)cc1Cl`, the call was inactive.

Regarding `CC(C)C1(C)N=C(c2nc3ccccc3cc2C(=O)O)NC1=O` (configuration not stated), the result was inactive.

Turning to `CO/C=C(/C(=O)OC)c1ccccc1Oc1cc(Oc2ccccc2C#N)ncn1`, the compound was called inactive.

In the case of `CNC(=S)S`, the call was inactive.

A further assay deals with CDK2 (gene 1017) (UniProt P24941). Kind of assay: NVS_ENZ_hCDK2: NovaScreen (NVS) Enzymatic Assay for human Cyclin-Cependent Kinase 2 (CDK2) (AID 2283144). An outline of the steps: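 Compounds screened in duplicate at 25 uM, then in singleton concentration-response to a maximum of 50 uM, against recombinant CDK2; kinase activity read 1 hr after dosing by fluorescence with mobility-shift separation of substrate and product.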
For the compound `CCNc1nc(Cl)nc(NC(C)C)n1`, the outcome was inactive.

As for `CCCN(CCC)c1c([N+](=O)[O-])cc(S(N)(=O)=O)cc1[N+](=O)[O-]`, the compound was classed as inactive.

On to `COc1nc(C)nc(NC(=O)NS(=O)(=O)c2ccccc2Cl)n1`, for which the call was inactive.

Another assay has as its target human Caspase 8 (CASP8), CASP8 (gene 841) (UniProt Q14790). Kind of assay: NVS_ENZ_hCASP8: NovaScreen (NVS) Enzymatic Assay for human Caspase 8 (CASP8) (AID 2283146). An outline of the steps: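 The primary screen tested compounds in duplicate at a single 25 uM concentration, with actives followed up in concentration series. Activity of recombinant (E. coli) protease was measured by fluorescence 1 h post-dose, as signal loss against DMSO.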
`N#Cc1cc(Br)c(O)c(Br)c1`: the compound was called inactive.

Take `Fc1ccc(Oc2ccnc3cc(Cl)cc(Cl)c23)cc1`: the result was inactive.

As to `CNC(=S)S`, the compound was classed as inactive.

The next assay addresses human Casein Kinase 2- alpha 2 beta 2 (CK2a2b2), CSNK2A1 (gene 1457) (UniProt P68400). The assay can be described thus: NVS_ENZ_hCK2a2b2: NovaScreen (NVS) Enzymatic Assay for human Casein Kinase 2- alpha 2 beta 2 (CK2a2b2) (AID 2283147). An outline of the steps: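 Compounds were first screened in duplicate at 25 uM, and those passing the threshold were re-tested in concentration series up to a 50 uM maximum. Kinase activity of recombinant human CK2 α2β2 was measured 1 h after dosing by fluorescent substrate/product mobility-shift separation.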
Turning to `N#Cc1cc(Br)c(O)c(Br)c1`, the half-maximal activity concentration (AC50) was 13 µM (active).

For `Cc1ccc(-c2c(Cl)nc(C#N)n2S(=O)(=O)N(C)C)cc1`, the AC50 is 6.49 µM (active).

In the case of `CON(C)C(=O)Nc1ccc(Cl)c(Cl)c1`, the outcome was inactive.

Take `Cc1cc(Cl)ccc1OCC(=O)O`: the AC50 is 16.2 µM (active).

Consider `O=C(O)COc1nc(Cl)c(Cl)cc1Cl`, for which the half-maximal activity concentration (AC50) is 13.9 µM (active).

Regarding `CNC(=S)S`, the compound was classed as inactive.

For a further assay, the target named is human Casein Kinase 1-delta (CK1D), CSNK1D (gene 1453) (UniProt P48730). The assay can be described thus: NVS_ENZ_hCK1D: NovaScreen (NVS) Enzymatic Assay for human Casein Kinase 1-delta (CK1D) (AID 2283148). An outline of the steps:
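Recombinant human CK1-delta, cell-free; fluorescent substrate with electrophoretic mobility-shift separation of product, read 1 h after dosing. Single 25 uM duplicate screen, then concentration-response up to 50 uM; loss of signal vs DMSO.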
`CCNc1nc(Cl)nc(NCC)n1`: the outcome was inactive.

As for `CCNc1nc(Cl)nc(NC(C)C)n1`, the outcome was inactive.

`Cc1ccc(-c2c(Cl)nc(C#N)n2S(=O)(=O)N(C)C)cc1`: the compound was classed as inactive.

Turning to `CCCN(CCC)c1c([N+](=O)[O-])cc(S(N)(=O)=O)cc1[N+](=O)[O-]`, the result was inactive.

Take `CCCCC(CC)COC(=O)c1ccccc1C(=O)OCC(CC)CCCC` (configuration not stated): the result was inactive.

On to `CNC(=S)S`, for which the compound was called inactive.

As to `CCCCNC(=O)n1c(NC(=O)OC)nc2ccccc21`, the compound was called inactive.

For the origin of these results see PubChem BioAssay (EPA / NIEHS).
